Source: PubChem
p53ts 32C kill – qHTS Screen for Compounds that Selectively Target Cancer Cells with p53 Mutations: Cytotoxicity of p53ts Cells at the Permissive Temperature; H1299-p53A138V at 32C, ATP luminescence viability, 24 h; actives 0.93% (n = 130,000); Potency, µM (top dose mostly 46.1 µM), for inactives: top-dose activity change, negative = cytotoxicity, usual class: cytotoxic;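 also: potency is read from the fitted curve at half-maximal effect; 0% = DMSO and -100% = full killing by reference compound; nearly all actives have a fitted effect of over 55% in size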
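H1299-p53 A138V cells (temperature-sensitive p53) exposed 24 h to up to 46 uM compound at 32C, where p53 is wild-type in conformation. Viability read as ATP luminescence and normalised to DMSO and 100 uM tamoxifen. AC50 fitted with the Hill equation.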
Imprint erasure – qHTS Assay for Compounds that Induce Erasure of Genomic Imprints; Potency, µM (series often up to 60.7 µM), for the others: at the top dose activity change, positive = activation, most hits filed as activators; actives 0.02% (n = 110,000); mouse ES Peg3-LacZ reporter, beta-gal luminescence, 40 h; also: potency is read from the fitted curve at half-maximal effect
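Readout: BetaGlo luminescence (5 min, room temp) for LacZ from the normally silent maternal Peg3 allele in female Peg3LacZ-Neo ES cells. Cells 300/well, 40 h, 37C, 5% CO2. Data normalized per plate to negative controls.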
p53ts 39C kill – qHTS Screen for Compounds that Selectively Target Cancer Cells with p53 Mutations: Cytotoxicity of p53ts Cells at the Nonpermissive Temperature; Potency, µM (top dose mostly 46.1 µM), for the others: top-dose activity change, negative = cell killing, actives largely listed as cytotoxic; actives 1.5% (n = 130,000); H1299-p53A138V viability at 39C, ATP luminescence, 24 h; also: potency is read from the fitted curve at half-maximal effect; % is scaled to controls: 0 for no effect and ±100 for the full control effect; nearly all actives have a fitted effect of over 55% in size
Tau fil binding – qHTS Assay for Tau Filament Binding | Microtubule-associated protein tau (Homo sapiens), P10636 | recombinant tau filaments, thioflavin S fluorescence, 15 h; filaments grown with octadecylsulfate alongside compound | Potency, µM (titrated, usually from 57.1 µM), inactives show at the top dose activity change, negative = inhibition | actives 2% (n = 71,000);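 also: potency is read from the fitted curve at half-maximal effect; % is scaled to controls: 0 for no effect and ±100 for the full control effect; actives lower thioflavin S fluorescence by blocking filaments or displacing dye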
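ThS-based fibril read: tau 1 uM final, inducer ODS 30 uM final, 37 C for 15 h, ex 450/em 510 nm.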
FLuc inh – qHTS Assay for Inhibitors of Firefly Luciferase | Luciferin 4-monooxygenase (Photinus pyralis), P08659 | actives 2.2% (n = 72,000) | purified firefly luciferase, luminescence, 8 min | Potency, µM (titrated, usually from 57.1 µM), without a hit: at the top dose activity change, negative = inhibition, actives largely listed as inhibitors; also: potency is read from the fitted curve at half-maximal effect; % is scaled to controls: 0 for no effect and ±100 for the full control effect; nearly all actives have a fitted effect of over 40% in size
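Titration-based qHTS; buffer 50 mM imidazole pH 7.2, 50 mM KCl, 7 mM MgCl2, 10 uM ATP, 0.01% Tween 20, 0.05% BSA; luciferase/luciferin detector mix added after compound; 8 min, ambient; luminescence.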
tau ThS displ – Tau ThS binding assay. shares compounds with Tau fil binding. recombinant tau filaments, Thioflavin S fluorescence displacement. Potency, µM. actives 40% (n = 60); calls by dose curve
aSyn ThS bind – Alpha-synuclein ThS binding assay. shares compounds with Tau fil binding. recombinant alpha-synuclein fibrils, ThS fluorescence displacement. Potency, µM. actives 40% (n = 60); calls by dose curve
Abeta ThS bind – Beta amyloid ThS binding assay. Potency, µM. Abeta1-42 fibrillization, thioflavin S fluorescence, overnight 37 C. shares compounds with Tau fil binding. actives 50% (n = 60). AID 956, 2007; calls by dose curve
Target sequence (P05067 whole entry, looked up): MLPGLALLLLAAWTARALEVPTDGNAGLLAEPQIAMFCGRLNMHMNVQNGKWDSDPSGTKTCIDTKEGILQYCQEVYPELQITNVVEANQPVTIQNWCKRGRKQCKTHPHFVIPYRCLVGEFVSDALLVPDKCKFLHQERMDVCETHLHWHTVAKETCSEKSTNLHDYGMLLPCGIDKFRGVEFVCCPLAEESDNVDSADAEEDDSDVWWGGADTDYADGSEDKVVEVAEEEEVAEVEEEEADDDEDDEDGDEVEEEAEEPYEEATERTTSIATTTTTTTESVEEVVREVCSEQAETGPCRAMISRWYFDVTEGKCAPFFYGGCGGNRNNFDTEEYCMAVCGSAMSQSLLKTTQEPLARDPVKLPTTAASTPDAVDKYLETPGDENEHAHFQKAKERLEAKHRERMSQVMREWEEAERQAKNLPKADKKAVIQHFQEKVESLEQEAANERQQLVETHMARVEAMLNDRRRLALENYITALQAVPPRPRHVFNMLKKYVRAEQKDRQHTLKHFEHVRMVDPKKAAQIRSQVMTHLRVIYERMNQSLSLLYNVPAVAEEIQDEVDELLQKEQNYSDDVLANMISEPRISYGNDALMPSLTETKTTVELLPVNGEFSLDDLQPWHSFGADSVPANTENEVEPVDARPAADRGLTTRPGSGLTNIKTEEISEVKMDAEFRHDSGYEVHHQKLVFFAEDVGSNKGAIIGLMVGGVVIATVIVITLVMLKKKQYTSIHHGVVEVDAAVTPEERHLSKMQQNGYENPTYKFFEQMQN
An asterisk follows results filed as active; i = inactive; ? = inconclusive; . = not tested or not shown; [ ] = dose if it differs, or a comment. In the library only some 3.4% were active in any assay of this set; here they are far more common. Unless noted, calls follow the shape of the dose curve; as a rule, active = well fitted curve in the direction sought with a large enough effect; inconclusive = small, poorly fitted or top-dose-only effect, or another doubt; inactive = no such curve, though single readings can be large; an effect the other way counts as inactive or inconclusive.

SMILES | p53ts 32C kill | Imprint erasure | p53ts 39C kill | Tau fil binding | FLuc inh | others
O=c1cc(-c2ccc(O)c(O)c2)oc2ccccc12 | -1.1% | -49.4% | 8.6% | . | .
CCOC(=O)C1CCN(S(=O)(=O)c2cccc3nonc23)CC1 | -2.5% | -14.7% | 11.0% | -11.1% | 1.7% | tau ThS displ=i;aSyn ThS bind=i;Abeta ThS bind=i
Cc1coc2c(C)c3oc(=O)c(CC(=O)N4CCCCC4)c(C)c3cc12 | 11.5% | -16.9%[10.9 µM] | -4.6% | . | .
O=c1cc(-c2ccccc2O)oc2ccc3ccccc3c12 | 2.51µM* | -96.8% | 2µM* | ? | 0.501µM*
COc1ccc2c(=O)c3c(=O)n(Cc4ccco4)c(-c4ccccc4)nc3oc2c1 | 19.8% | -10.6% | -2.9% | 2.51µM* | 2.0%
CCOC(=O)c1cccc(NC(=O)c2cc3cc4ccc(C)cc4nc3s2)c1 | -4.6% | -11.3%[10.9 µM] | 10µM* | . | .
O=C(Nc1ccccn1)c1ccc(NC(=O)c2ccco2)cc1 | ? | -74.9% | ? | -2.8% | 25.1µM*
COc1ccc(-n2c(N)c(C(=O)NCC3CCCO3)c3nc4ccccc4nc32)c(OC)c1 (configuration not stated) | -9.8% | -3.8% | -11.6% | 25.1µM* | 0.2%
CCn1c2ccccc2c2cc(N)ccc21 | 2.7% | -23.8% | -2.6% | 3.16µM* | -7.5%
CC1CCCN(CCCNC(=O)c2ccc3c(c2)N(Cc2ccc(Cl)cc2)C(=O)c2ccccc2S3(=O)=O)C1 (configuration not stated) | ? | -12.2%[10.9 µM] | 10µM* | . | .
COC(=O)Cc1c(C)nc2nc(-c3ccccc3)[nH]n2c1=O | -24.2% | -37.0% | -7.8% | ? | 25.1µM*
COc1ccc(Cl)cc1NC(=O)c1cc(S(=O)(=O)N2CCC(C)CC2)cn1C | 6.6% | 1.5%[10.9 µM] | -0.8% | . | .
COc1ccccc1N1CCN(S(=O)(=O)c2c(C)nc3sc(C)c(C)n3c2=O)CC1 | 8.1% | -11.7%[10.9 µM] | -1.2% | . | .
COc1ccc(N2CCN(C(=O)c3cc(NS(=O)(=O)c4ccc(F)cc4)ccn3)CC2)cc1 | 2.8% | . | . | . | .
O=S(=O)(c1cccc2c(Cl)cccc12)N1CCCNCC1 | -3.5% | -16.4% | 15.8µM* | ? | -4.4%
FC(F)(F)c1ccc(-c2noc(-c3ccccc3)c2I)cc1 | . | -25.4% | . | . | .
COC(=O)c1ccc(NC(=O)CSc2nc3ccc(OC)cc3[nH]2)cc1 | 1.0% | 19.5%[10.9 µM] | -10.6% | . | .
CC(=O)N(C)c1nc(-c2ccc(Cl)cc2)cs1 | -11.1% | . | -11.0% | 2.4% | -7.5%
COc1ccccc1-c1nc(N(C)Cc2ccco2)c2ccccc2n1 | 10.2% | -17.9% | -8.2% | 7.94µM* | -0.7%[2.29 µM]
NC(N)=Nc1ccc(-c2ccc(N=C(N)N)cc2)cc1 | 2.6%[9.22 µM] | -19.8%[10.9 µM] | 7.3%[9.22 µM] | 3.8%[11.4 µM] | 1.4%[11.4 µM]
CCN(CC)S(=O)(=O)c1ccc(NC(=O)c2ccccn2)cc1 | 10.9% | -70.8% | -11.8% | 0.3% | -11.1%
O=c1c2[nH]c3ccccc3c2ncn1CCC1=CCCCC1 | -2.2% | -0.3% | 6.0% | 3.0% | 0.9%
CC(CN(C)C)CN1c2ccccc2Sc2ccccc21 (configuration not stated) | 4.4% | -14.0% | -7.0% | . | .
Cc1cc(C(=O)Nc2ccc(N3CCOCC3)cc2)c2ccccc2n1 | -7.3% | -4.9% | -4.8% | 7.94µM* | 1.8% | tau ThS displ=i;aSyn ThS bind=i;Abeta ThS bind=i
CCN(CC)CCNC(=O)CSc1nc2nc(C)c(Cc3ccccc3)c(C)n2n1 | -6.9% | -4.4%[10.9 µM] | -8.4% | . | .
SMILES | p53ts 32C kill | Imprint erasure | p53ts 39C kill | Tau fil binding | FLuc inh | others
Oc1c(CN2CCOCC2)cc(COCc2ccccc2)c2cccnc12 | ? | -35.9% | ? | -47.9% | -0.8% | tau ThS displ=i;aSyn ThS bind=?;Abeta ThS bind=i
CCc1cccc(C)c1NC(=O)CSc1nc2ccncc2[nH]1 | -11.5% | -9.7%[10.9 µM] | -6.9% | . | .
CCCNc1ncnc2c1cnn2-c1ccc(OC)cc1 | . | . | . | . | 7.94µM*
CCN(CC)S(=O)(=O)c1cc(C(=O)Nc2ccc(Cl)cn2)ccc1C | ? | -18.1% | ? | 3.2%[11.4 µM] | 7.94µM*
COc1ccccc1N1CCN(C(=O)c2ccc3nc(-c4ccco4)c(-c4ccco4)nc3c2)CC1 | -7.4% | -13.5% | -18.0% | 3.16µM* | -4.5%
Cc1cc(NC(=O)c2cc3nc(C4CC4)cc(C(F)(F)F)n3n2)no1 | -2.8% | 1.3% | 2.7% | -7.2% | 0.6% | tau ThS displ=?;aSyn ThS bind=i;Abeta ThS bind=?
CCCN(CCC)C(=O)CSc1nc2sc3c(c2c(=O)n1-c1ccccc1)CCN(C(C)=O)C3 | 26.6% | 22.4%[10.9 µM] | 7.9% | . | .
COc1ccc(NC(=O)Cn2cc(S(=O)(=O)Cc3ccc(F)cc3)c3ccccc32)cc1OC | 1.8% | . | . | . | .
CN(C)CCCN1c2ccccc2Sc2cnccc21 | 4.5%[9.22 µM] | -2.3%[10.9 µM] | -2.8%[9.22 µM] | -24.1%[11.4 µM] | 1.7%[11.4 µM]
COc1ccc(C(=O)NCc2nc3ccccc3[nH]2)cc1OC | -1.9% | -7.1% | 5.7% | -27.4% | 0.8%
COc1ccc(C(CC(=O)Nc2nccs2)n2cccc2)cc1 (configuration not stated) | ? | -50.2% | ? | -0.7% | 15.8µM*
O=C(NCc1ccccc1)c1nc(S(=O)(=O)Cc2ccccc2)ncc1Cl | ? | -16.1%[10.9 µM] | 7.94µM* | . | .
CCOc1ccc(NC(=O)CSc2nnc3scc(-c4ccc(Cl)cc4)n23)cc1 | -23.8% | -15.7%[10.9 µM] | -5.0% | . | .
CN1CCN(c2ncc3nc(-c4ccccc4)c(=O)n(C)c3n2)CC1 | 0.7% | 10µM* | -6.4% | -11.5% | -1.4%[11.4 µM]
CCOc1ccc(CNS(=O)(=O)c2c(C(=O)N3CCC(C)CC3)c(C)n(C)c2C)cc1OC | 7.4% | -8.8%[10.9 µM] | -6.1% | . | .
CC1CCN(c2cc3c(cc2F)c(=O)c(S(=O)(=O)c2cccc(Cl)c2)cn3Cc2ccccc2)CC1 | 5.9% | . | . | . | .
CN1CCN(c2ncc3nc(-c4cc(F)cc(F)c4)c(=O)n(Cc4cccs4)c3n2)CC1 | -13.5% | -16.6% | -10.0% | 3.16µM* | -0.4%[11.4 µM]
Cc1cccc(C(=O)N2CCc3cc(CNC(=O)CCc4ccccc4)ccc32)c1 | -15.2% | ? | -11.3% | . | .
